# Results filed as inconclusive are left out. Where a call stands in place of a potency, no number is given. Values without a mark were called inactive. Active and inactive are the calls of the source. Calls come from the whole dose curve; as a rule, active = well fitted curve in the direction sought with a large enough effect; inconclusive = small, poorly fitted or top-dose-only effect, or another doubt; inactive = no such curve, though single readings can be large; an effect the other way counts as inactive or inconclusive.
# Tests used:
# [1] = molecular target: Rap guanine nucleotide exchange factor 3 (Homo sapiens) (UniProt O95398); assay: Confirmatory qHTS for antagonist of cAMP-regulated guanine nucleotide exchange factor 3 (EPAC1) (AID 1645880); note: nearly all actives have a fitted effect of over 55% in size; note: potency is the fitted concentration of half-maximal effect
# Sequence of Rap guanine nucleotide exchange factor 3 (Homo sapiens) (O95398 whole entry, looked up): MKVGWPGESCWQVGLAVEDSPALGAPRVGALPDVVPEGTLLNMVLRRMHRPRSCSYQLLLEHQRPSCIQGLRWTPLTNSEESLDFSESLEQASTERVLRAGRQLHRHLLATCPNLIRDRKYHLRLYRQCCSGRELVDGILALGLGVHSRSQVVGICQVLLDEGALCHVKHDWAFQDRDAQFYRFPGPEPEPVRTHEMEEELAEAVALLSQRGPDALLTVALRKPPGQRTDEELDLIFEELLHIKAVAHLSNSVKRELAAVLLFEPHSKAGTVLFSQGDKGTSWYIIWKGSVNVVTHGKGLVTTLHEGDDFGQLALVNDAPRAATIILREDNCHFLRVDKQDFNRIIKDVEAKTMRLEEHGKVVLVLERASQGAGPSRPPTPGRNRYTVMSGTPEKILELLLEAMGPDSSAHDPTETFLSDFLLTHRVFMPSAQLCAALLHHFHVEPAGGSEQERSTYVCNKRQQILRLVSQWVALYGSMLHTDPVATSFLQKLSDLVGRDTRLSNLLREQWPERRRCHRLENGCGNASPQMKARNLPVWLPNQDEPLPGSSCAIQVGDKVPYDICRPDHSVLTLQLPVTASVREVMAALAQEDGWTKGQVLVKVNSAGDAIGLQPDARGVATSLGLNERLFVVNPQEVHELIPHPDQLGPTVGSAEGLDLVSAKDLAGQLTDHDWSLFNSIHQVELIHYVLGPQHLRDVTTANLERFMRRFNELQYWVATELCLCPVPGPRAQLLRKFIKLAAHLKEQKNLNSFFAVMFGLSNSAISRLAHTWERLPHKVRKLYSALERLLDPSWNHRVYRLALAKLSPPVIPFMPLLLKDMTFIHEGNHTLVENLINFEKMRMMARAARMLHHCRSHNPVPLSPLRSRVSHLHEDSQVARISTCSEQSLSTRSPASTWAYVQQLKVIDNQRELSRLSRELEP
# Method in brief: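 Released BODIPY-GDP fluoresces less than Rap1-bound BODIPY-GDP; the signal is followed at 480/540 nm at 5-min intervals over 30 min, after 5 min at room temperature. Reactions contain 100 nM EPAC1, 250 nM RAP1B-BODIPY-GDP and 50 uM GDP; results are normalized to ATA and DMSO.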
# [2] = molecular target: Rap guanine nucleotide exchange factor 3 (Homo sapiens) (UniProt O95398); assay: Confirmatory qHTS for agonist of cAMP-regulated guanine nucleotide exchange factor 3 (EPAC1) (AID 1645881); note: nearly all actives have a fitted effect of over 75% in size; note: potency is the fitted concentration of half-maximal effect;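 for activation: EPAC1 catalysed release of BODIPY-GDP from Rap1B seen as fluorescence loss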
# [3] = molecular target: Rap guanine nucleotide exchange factor 4 (Homo sapiens) (UniProt Q8WZA2); assay: Confirmatory qHTS for agonist of cAMP-regulated guanine nucleotide exchange factor 4 (EPAC2) (AID 1645884);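 note: nucleotide exchange releases bodipy-GDP from Rap1 and this lowers its fluorescence; nearly all actives have a fitted effect of over 65% in size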; note: potency is the fitted concentration of half-maximal effect
# Sequence of Rap guanine nucleotide exchange factor 4 (Homo sapiens) (Q8WZA2 whole entry, looked up): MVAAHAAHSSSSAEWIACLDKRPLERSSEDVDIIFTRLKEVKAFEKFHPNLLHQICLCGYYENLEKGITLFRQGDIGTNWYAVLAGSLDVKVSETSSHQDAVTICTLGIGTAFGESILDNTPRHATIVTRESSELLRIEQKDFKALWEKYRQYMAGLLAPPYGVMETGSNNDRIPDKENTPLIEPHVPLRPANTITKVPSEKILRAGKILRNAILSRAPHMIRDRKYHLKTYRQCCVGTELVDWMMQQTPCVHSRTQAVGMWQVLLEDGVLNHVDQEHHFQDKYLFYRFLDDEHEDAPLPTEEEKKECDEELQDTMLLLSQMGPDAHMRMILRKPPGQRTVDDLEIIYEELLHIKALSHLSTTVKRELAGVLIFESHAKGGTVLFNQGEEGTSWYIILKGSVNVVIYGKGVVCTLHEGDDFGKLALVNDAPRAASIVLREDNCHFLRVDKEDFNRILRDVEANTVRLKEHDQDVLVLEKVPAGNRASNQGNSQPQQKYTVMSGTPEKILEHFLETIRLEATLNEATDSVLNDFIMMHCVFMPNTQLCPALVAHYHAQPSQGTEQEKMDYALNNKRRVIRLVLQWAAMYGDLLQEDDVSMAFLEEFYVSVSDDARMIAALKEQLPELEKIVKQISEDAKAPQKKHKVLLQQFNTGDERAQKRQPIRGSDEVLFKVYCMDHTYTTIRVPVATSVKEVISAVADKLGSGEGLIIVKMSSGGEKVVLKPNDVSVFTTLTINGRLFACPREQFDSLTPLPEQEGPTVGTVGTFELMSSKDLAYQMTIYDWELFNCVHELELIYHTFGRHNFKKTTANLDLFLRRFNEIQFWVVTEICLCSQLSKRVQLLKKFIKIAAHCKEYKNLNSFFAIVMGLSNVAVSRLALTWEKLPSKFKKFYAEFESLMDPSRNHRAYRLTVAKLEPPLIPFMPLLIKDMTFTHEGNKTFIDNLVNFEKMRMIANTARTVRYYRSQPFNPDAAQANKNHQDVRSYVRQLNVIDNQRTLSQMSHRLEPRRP
# [4] = molecular target: Rap guanine nucleotide exchange factor 4 (Homo sapiens) (UniProt Q8WZA2); assay: Confirmatory qHTS for antagonist of cAMP-regulated guanine nucleotide exchange factor 4 (EPAC2) (AID 1645885); note: nearly all actives have a fitted effect of over 25% in size; note: potency is the fitted concentration of half-maximal effect
# [5] = molecular target: Rap guanine nucleotide exchange factor 3 (Homo sapiens) (UniProt O95398); assay: Counterscreen qHTS for antagonist of cAMP-regulated guanine nucleotide exchange factor 3 (EPAC1) (AID 1645888)
# Method in brief: (§1)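 Rap1B–BODIPY-GDP (250 nM) with 50 uM GDP; compounds pin-transferred to 9.74 nM–152 uM final (activator) or from 7.32 nM upwards (inhibitor). Fluorescence Ex/Em 480/540 nm read at 5 and 30 min, then after adding cAMP or buffer, at room temperature.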
# [6] = molecular target: Rap guanine nucleotide exchange factor 3 (Homo sapiens) (UniProt O95398); assay: Counterscreen qHTS for agonist of cAMP-regulated guanine nucleotide exchange factor 3 (EPAC1) (AID 1645889); note: nearly all actives have a fitted effect of over 40% in size; note: potency is the fitted concentration of half-maximal effect
# Method in brief: as §1
Compound,Potency [1],Potency [2],Potency [3],Potency [4],Potency [5],Potency [6],activation [3],"activity change, negative = inhibition [5]",activation [6],outcome [4]
CCCCC(=O)Nc1cccc(NC(=O)c2ccccc2Br)c1,inactive,inactive,inactive,inactive,inactive,inactive,,,,
COC(=O)c1cn(C(=O)c2cc(OC)c(OC)c(OC)c2)c2ccccc12,inactive,inactive,inactive,inactive,inactive,inactive,,,,
Cc1nnc(N/N=C\c2ccc(-c3ccccc3[N+](=O)[O-])o2)n1N,inactive,inactive,,inactive,,,"4.31% [at 17.1 µM, percent relative to cAMP agonist control]",7.63% [at 30.8 µM],36.2% [at 30.8 µM],
Cc1cn([C@H]2C[C@H](O)[C@@H](CCC(=O)NCc3ccc4c(c3)OCO4)O2)c(=O)[nH]c1=O,inactive,inactive,inactive,inactive,inactive,inactive,,,,
CCCCCC1CCC(c2ccc(C(N)=O)cc2)CC1 (stereo not drawn),inactive,inactive,inactive,inactive,inactive,inactive,,,,
CN1C(=O)/C(=C\c2ccc(N(C)C)cc2)OC1=S,inactive,inactive,inactive,inactive,inactive,15.8 µM (active),,,,
CC(Oc1ccccc1)C(=O)Nc1nnc(S(=O)(=O)N2CCCCC2)s1 (stereo not drawn),inactive,inactive,inactive,inactive,inactive,inactive,,,,
Cc1nc(SC(C)C(=O)NCC2CCCO2)c2cc(-c3ccccc3)sc2n1 (stereo not drawn),inactive,inactive,inactive,inactive,inactive,inactive,,,,
Cc1ccc(F)c(NC(=O)/C(C#N)=C(\O)c2ccc(C(C)(C)C)cc2)c1,8.91 µM (active),inactive,,inactive,,,"-11.9% [at 17.1 µM, percent relative to cAMP agonist control]",8.44% [at 30.8 µM],14.8% [at 30.8 µM],
CCCS(=O)(=O)N1CCC(C(=O)NCCN2CCCC2)CC1,inactive,inactive,,inactive,,,"10.1% [at 17.1 µM, percent relative to cAMP agonist control]",-10.8% [at 30.8 µM],25.6% [at 30.8 µM],
COCCCn1c(=O)/c(=C\c2ccc(OC(F)F)c(OC)c2)s/c1=C(/C#N)C(N)=O,inactive,inactive,inactive,inactive,inactive,inactive,,,,
CCCCC1=CC2=CC(=O)C(C)(OC(=O)C3CCCC3)C(=O)C2=CO1 (stereo not drawn),39.8 µM (active),inactive,,inactive,,,"1.4% [at 17.1 µM, percent relative to cAMP agonist control]",-20.6% [at 30.8 µM],18% [at 30.8 µM],
COc1cc(SC)ccc1C(=O)N(Cc1ccccc1)c1ccccc1,inactive,inactive,inactive,23.9 µM (active),inactive,inactive,,,,
N#Cc1c(-c2ccccc2)nc(SCc2cccc(Cl)c2)[nH]c1=O,67.5 µM (active),inactive,inactive,37.9 µM (active),inactive,inactive,,,,
N#Cc1c(-c2ccccc2)nc(SCc2ccc(Cl)cc2)[nH]c1=O,33.8 µM (active),inactive,inactive,33.8 µM (active),inactive,inactive,,,,
C/C(=C\c1ccco1)CN1CCN(Cc2ccc(C)o2)C(CCO)C1 (stereo not drawn),inactive,inactive,inactive,inactive,inactive,inactive,,,,
COc1ccccc1/C=C/C=C1\Oc2c(ccc(O)c2CN(C)C)C1=O,inactive,89.1 µM (active),112 µM (active),inactive,inactive,63.1 µM (active),,,,
C[n+]1cc(C(=O)N2CCCCC2)ccc1/C=C/c1c[nH]c2ccccc12,inactive,89.1 µM (active),,inactive,,,"10.6% [at 17.1 µM, percent relative to cAMP agonist control]",-7.76% [at 30.8 µM],14.5% [at 30.8 µM],
CC1CCCCN1C(=O)COC(=O)c1cc([N+](=O)[O-])ccc1N1CCOCC1 (stereo not drawn),inactive,inactive,inactive,inactive,inactive,inactive,,,,
O=C(CCNC(=O)c1ccc(Br)cc1)Nc1ccccc1N1CCOCC1,inactive,inactive,inactive,inactive,inactive,inactive,,,,
Nc1c(C(=O)c2ccccc2)sc2nsc(SCCN3CCCC3)c12,inactive,100 µM (active),100 µM (active),84.9 µM (active),inactive,39.8 µM (active),,,,
Cc1nn(CCc2nc(-c3ccco3)cs2)c2[nH]c(=O)cc(C(F)(F)F)c12,inactive,inactive,inactive,inactive,inactive,inactive,,,,

Compound,Potency [1],Potency [2],Potency [3],Potency [4],Potency [5],Potency [6],activation [3],"activity change, negative = inhibition [5]",activation [6],outcome [4]
COC(=O)c1cc2occc2n1Cc1ccc(F)cc1Cl,inactive,inactive,inactive,inactive,inactive,inactive,,,,
CCCCOc1ccccc1Cn1c(=O)sc2ccccc21,inactive,inactive,inactive,,inactive,inactive,,,,inactive [at 12.7 µM]
COCOCCn1cc(CN2CCS(=O)(=O)N(Cc3ccc(-c4ccc(Cl)cc4)cc3)C(CC(C)C)C2=O)nn1 (stereo not drawn),inactive,inactive,inactive,inactive,inactive,inactive,,,,
O=c1ccc(-c2ccccc2)nn1Cc1c(F)cccc1Cl,inactive,inactive,inactive,inactive,inactive,inactive,,,,
CC1=CC=CC2=NC(=O)CC(C)(C(=O)N(CC(=O)NC(C)C)C3CCCC3)N12 (stereo not drawn),inactive,inactive,,inactive,,,"3.39% [at 17.1 µM, percent relative to cAMP agonist control]",-13.5% [at 30.8 µM],26.5% [at 30.8 µM],
O=C(Nc1ccc(F)cc1F)C1CCN(c2ncccn2)CC1,inactive,inactive,inactive,inactive,inactive,inactive,,,,
CCC(C)Sc1c(C(C)C)cnc2c1c(=O)n(C)c(=O)n2C (stereo not drawn),inactive,inactive,inactive,inactive,inactive,inactive,,,,
Cc1ccc2nc(-c3ccccc3)c(Cc3ccccc3C(F)(F)F)n2c1,inactive,inactive,inactive,inactive,inactive,inactive,,,,
CC(C)CNC(=O)c1[nH]c(C(F)(F)F)nc1-c1ccccc1,inactive,inactive,,inactive,,,"3.83% [at 17.1 µM, percent relative to cAMP agonist control]",-17.1% [at 30.8 µM],30.5% [at 30.8 µM],
CCOC(=O)c1ccccc1NC(=S)N1CCC(N2CCCCC2)CC1,inactive,inactive,inactive,inactive,inactive,inactive,,,,
COC(=O)c1ccccc1NC(=O)CN1C(=O)COc2ccc(Cl)cc21,inactive,inactive,inactive,inactive,inactive,inactive,,,,
N#Cc1cc(C(=O)c2ccccc2O)cn(-c2nccs2)c1=O,inactive,112 µM (active),100 µM (active),47.8 µM (active),inactive,39.8 µM (active),,,,
CN1CCS/C1=C/C=C1\SC(=S)N(CC(=O)O)C1=O,inactive,50.1 µM (active),,inactive,,14.1 µM (active),"15.2% [at 17.1 µM, percent relative to cAMP agonist control]",62.8% [at 30.8 µM],,
Cc1ccc(CN(C(=O)COc2cccc(Cl)c2)c2ccccn2)o1,inactive,inactive,inactive,inactive,inactive,inactive,,,,
O=C(CCCCCl)Nc1c2c(nc3ccccc13)CCC2,inactive,inactive,,inactive,,,"1.22% [at 17.1 µM, percent relative to cAMP agonist control]",-8.13% [at 30.8 µM],-2.96% [at 30.8 µM],
CCCCSc1nc2c(c(=O)n1CC)SC(C)C2 (stereo not drawn),inactive,inactive,,inactive,,,"-4.2% [at 17.1 µM, percent relative to cAMP agonist control]",2.79% [at 30.8 µM],5.23% [at 30.8 µM],
COC(=O)C1(Cc2ccccc2)NC(c2ccc(F)cc2)C2C(=O)N(C)C(=O)C21 (stereo not drawn),inactive,inactive,,inactive,,,"1.04% [at 17.1 µM, percent relative to cAMP agonist control]",4.27% [at 30.8 µM],3.32% [at 30.8 µM],
COc1cccc(C(NC(C)=O)c2nc(-c3csc4ccccc34)cs2)c1 (stereo not drawn),inactive,inactive,,inactive,,,"1.45% [at 17.1 µM, percent relative to cAMP agonist control]",-22.7% [at 30.8 µM],29.4% [at 30.8 µM],
CCc1cccc(C)c1NC(=O)c1cc2ccccc2o1,inactive,inactive,inactive,inactive,inactive,inactive,,,,
Cn1c2ccccc2c2cc(/C=N/NC(=O)c3cc(O)ccc3O)ccc21,25.1 µM (active),inactive,,inactive,,,"-2.01% [at 17.1 µM, percent relative to cAMP agonist control]",-0.77% [at 30.8 µM],29.4% [at 30.8 µM],
CCOC(=O)c1ccccc1NC(=O)CSc1nccn1Cc1ccco1,inactive,inactive,inactive,inactive,inactive,inactive,,,,

# — PubChem BioAssay (NCATS)
